Laboratory results reported in the supplement of paper PMC6992640.
Counter-ions that a name gives are not always drawn.

Key:
HCI01 = cells of a triple-negative basal-like breast cancer xenograft; assay: cell viability of combination (% of vehicle); higher = less cytotoxic; settings: 1 µM; 72 h; partner dose: 10 nM
Protocol: (§1)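 PDX cells were treated for 72 h with each drug at 1 µM plus afatinib (10 nM; 1 µM for WHIM30). Luciferase viability is expressed as percent of vehicle.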

WHIM2 = cells of a triple-negative basal-like breast cancer xenograft; assay: as above; settings: 1 µM; 72 h; partner dose: 10 nM
Protocol: as §1

Compound	cell viability of combination (HCI01)	cell viability of combination (WHIM2)
Nc1ccc2cc3ccc([NH3+])cc3nc2c1.Nc1ccc2cc3ccc([NH3+])cc3nc2c1.O=S(=O)([O-])[O-] [Proflavine Hemisulfate] + CN(C)C/C=C/C(=O)Nc1cc2c(Nc3ccc(F)c(Cl)c3)ncnc2cc1O[C@H]1CCOC1 [Afatinib]	59.6	29.5
Cl.OC(CNCC(O)C1CCc2cc(F)ccc2O1)C1CCc2cc(F)ccc2O1 (configuration not stated) [Nebivolol] + CN(C)C/C=C/C(=O)Nc1cc2c(Nc3ccc(F)c(Cl)c3)ncnc2cc1O[C@H]1CCOC1 [Afatinib]	47.1	44.7
CCN(CC)CCNC(=O)c1c(C)[nH]c(C=C2C(=O)Nc3ccc(F)cc32)c1C [Sunitinib] + CN(C)C/C=C/C(=O)Nc1cc2c(Nc3ccc(F)c(Cl)c3)ncnc2cc1O[C@H]1CCOC1 [Afatinib]	38.8	25.7
CC[C@@]1(O)C(=O)OCc2c1cc1n(c2=O)Cc2cc3c(CN(C)C)c(O)ccc3nc2-1.Cl [Topotecan HCl] + CN(C)C/C=C/C(=O)Nc1cc2c(Nc3ccc(F)c(Cl)c3)ncnc2cc1O[C@H]1CCOC1 [Afatinib]	41.4	25.2
COc1cc2nccc(Oc3ccc(NC(=O)C4(C(=O)Nc5ccc(F)cc5)CC4)cc3)c2cc1OC.O=C(O)CC(O)C(=O)O [Cabozantinib malate (XL184)] + CN(C)C/C=C/C(=O)Nc1cc2c(Nc3ccc(F)c(Cl)c3)ncnc2cc1O[C@H]1CCOC1 [Afatinib]	50.8	43.2
CCN(CC)CCNC(=O)c1c(C)[nH]c(C=C2C(=O)Nc3ccc(F)cc32)c1C.O=C(O)CC(O)C(=O)O [Sunitinib malate] + CN(C)C/C=C/C(=O)Nc1cc2c(Nc3ccc(F)c(Cl)c3)ncnc2cc1O[C@H]1CCOC1 [Afatinib]	42	44.2
COc1cc2c(Oc3ccc4[nH]c(C)cc4c3F)ncnc2cc1OCCCN1CCCC1 [Cediranib (AZD217)] + CN(C)C/C=C/C(=O)Nc1cc2c(Nc3ccc(F)c(Cl)c3)ncnc2cc1O[C@H]1CCOC1 [Afatinib]	47.5	31.6
CCCCc1oc2ccc(NS(C)(=O)=O)cc2c1C(=O)c1ccc(OCCCN(CCCC)CCCC)cc1.Cl [Dronedarone HCl] + CN(C)C/C=C/C(=O)Nc1cc2c(Nc3ccc(F)c(Cl)c3)ncnc2cc1O[C@H]1CCOC1 [Afatinib]	54.4	52.5
CC(C)CC(NC(=O)CNC(=O)c1cc(Cl)ccc1Cl)B(O)O (configuration not stated) + CN(C)C/C=C/C(=O)Nc1cc2c(Nc3ccc(F)c(Cl)c3)ncnc2cc1O[C@H]1CCOC1 [Afatinib]	37	94.3
COCCOC(=O)C1=C(C)NC(C)=C(C(=O)OCC=Cc2ccccc2)C1c1cccc([N+](=O)[O-])c1 (configuration not stated) [Cilnidipine] + CN(C)C/C=C/C(=O)Nc1cc2c(Nc3ccc(F)c(Cl)c3)ncnc2cc1O[C@H]1CCOC1 [Afatinib]	48.9	40.4
C=C1C(=CC=C2CCCC3(C)C2CCC3C(C)CCCC(C)C)CC(O)CC1O (configuration not stated) [Alfacalcidol] + CN(C)C/C=C/C(=O)Nc1cc2c(Nc3ccc(F)c(Cl)c3)ncnc2cc1O[C@H]1CCOC1 [Afatinib]	42.1	34.4
CC(C)COc1ccc(CNC(=O)N(Cc2ccc(F)cc2)C2CCN(C)CC2)cc1 [Pimavanserin] + CN(C)C/C=C/C(=O)Nc1cc2c(Nc3ccc(F)c(Cl)c3)ncnc2cc1O[C@H]1CCOC1 [Afatinib]	52.8	50.8
COc1ccc2c(O[C@H]3CC4C(=O)N(C)CCCC/C=C\[C@H]5C[C@@]5(C(=O)NS(=O)(=O)C5CC5)NC(=O)[C@@H]4C3)cc(-c3nc(C(C)C)cs3)nc2c1C (some centres not stated) [Simeprevir] + CN(C)C/C=C/C(=O)Nc1cc2c(Nc3ccc(F)c(Cl)c3)ncnc2cc1O[C@H]1CCOC1 [Afatinib]	53.9	46.8
COc1nc2ccc(Br)cc2cc1[C@@H](c1ccccc1)[C@@](O)(CCN(C)C)c1cccc2ccccc12 [Bedaquiline fumarate] + CN(C)C/C=C/C(=O)Nc1cc2c(Nc3ccc(F)c(Cl)c3)ncnc2cc1O[C@H]1CCOC1 [Afatinib]	52.9	49
CN1CCN(c2ccc(C(=O)/N=c3\[nH][nH]c4ccc(Cc5cc(F)cc(F)c5)cc34)c(NC3CCOCC3)c2)CC1 [Entrectinib] + CN(C)C/C=C/C(=O)Nc1cc2c(Nc3ccc(F)c(Cl)c3)ncnc2cc1O[C@H]1CCOC1 [Afatinib]	57.5	38.5
C=CC(=O)N1CCC(Oc2cc3c(Nc4ccc(Cl)c(Cl)c4F)ncnc3cc2OC)CC1 [Poziotinib] + CN(C)C/C=C/C(=O)Nc1cc2c(Nc3ccc(F)c(Cl)c3)ncnc2cc1O[C@H]1CCOC1 [Afatinib]	42.9	22.2
Cc1cn(-c2cc(NC(=O)c3ccc(C)c(Nc4nccc(-c5cccnc5)n4)c3)cc(C(F)(F)F)c2)cn1 [Nilotinib(AMN-107)] + CN(C)C/C=C/C(=O)Nc1cc2c(Nc3ccc(F)c(Cl)c3)ncnc2cc1O[C@H]1CCOC1 [Afatinib]	45.9	63.2
CO[C@H]1C[C@@H]2CC[C@@H](C)[C@@](O)(O2)C(=O)C(=O)N2CCCC[C@H]2C(=O)O[C@H]([C@H](C)C[C@@H]2CC[C@@H](O)[C@H](OC)C2)CC(=O)[C@H](C)/C=C(\C)[C@@H](O)[C@@H](OC)C(=O)[C@H](C)C[C@H](C)/C=C/C=C/C=C/1C [Rapamycin (Sirolimus)] + CN(C)C/C=C/C(=O)Nc1cc2c(Nc3ccc(F)c(Cl)c3)ncnc2cc1O[C@H]1CCOC1 [Afatinib]	51	39.3
COc1cc(C(=O)NS(=O)(=O)c2ccccc2C)ccc1Cc1cn(C)c2ccc(NC(=O)OC3CCCC3)cc12 [Zafirlukast] + CN(C)C/C=C/C(=O)Nc1cc2c(Nc3ccc(F)c(Cl)c3)ncnc2cc1O[C@H]1CCOC1 [Afatinib]	61.4	52.2
COc1cc2nccc(Oc3ccc(NC(=O)NC4CC4)c(Cl)c3)c2cc1C(N)=O [Lenvatinib (E7080)] + CN(C)C/C=C/C(=O)Nc1cc2c(Nc3ccc(F)c(Cl)c3)ncnc2cc1O[C@H]1CCOC1 [Afatinib]	40	32.5
Cc1ccc(NC(=O)c2ccc(CN3CCN(C)CC3)cc2)cc1Nc1nc(-c2cccnc2)cs1 [Masitinib (AB1010)] + CN(C)C/C=C/C(=O)Nc1cc2c(Nc3ccc(F)c(Cl)c3)ncnc2cc1O[C@H]1CCOC1 [Afatinib]	47.8	54.7
CCc1oc2ccccc2c1C(=O)c1cc(Br)c(O)c(Br)c1 [Benzbromarone] + CN(C)C/C=C/C(=O)Nc1cc2c(Nc3ccc(F)c(Cl)c3)ncnc2cc1O[C@H]1CCOC1 [Afatinib]	56.3	48
C#Cc1cccc(Nc2ncnc3cc(OCCOC)c(OCCOC)cc23)c1 [Erlotinib] + CN(C)C/C=C/C(=O)Nc1cc2c(Nc3ccc(F)c(Cl)c3)ncnc2cc1O[C@H]1CCOC1 [Afatinib]	41.1	42
COc1cccc2c1C(=O)c1c(O)c3c(c(O)c1C2=O)CC(O)(C(=O)CO)CC3OC1CC(N)C(O)C(C)O1.Cl (configuration not stated) [Doxorubicin (Adriamycin) HCl] + CN(C)C/C=C/C(=O)Nc1cc2c(Nc3ccc(F)c(Cl)c3)ncnc2cc1O[C@H]1CCOC1 [Afatinib]	49.5	13.6
CC(O)C(=O)O.CC(O)C(=O)O.CN1CCN(c2ccc3c(c2)NC(=C2C(=O)N=c4cccc(F)c4=C2N)N3)CC1 [Dovitinib Dilactic acid] + CN(C)C/C=C/C(=O)Nc1cc2c(Nc3ccc(F)c(Cl)c3)ncnc2cc1O[C@H]1CCOC1 [Afatinib]	42.3	30.4
CC1=C(C(=O)OC(C)C)C(c2cccc([N+](=O)[O-])c2)C(C(=O)OC2CN(C(c3ccccc3)c3ccccc3)C2)=C(N)N1 (configuration not stated) [Azelnidipine] + CN(C)C/C=C/C(=O)Nc1cc2c(Nc3ccc(F)c(Cl)c3)ncnc2cc1O[C@H]1CCOC1 [Afatinib]	56.7	43
